Reference: PubChem BioAssay (EPA / NIEHS)
Inconclusive results are not listed. Activity calls are given as the source filed them. The calls were made as follows: active = hit-call score of the fitted dose curve at least 0.9, where 1 is the maximum; inconclusive = response in the unintended direction; inactive = score below 0.9.

target: human Phosphoinositide 3-kinase alpha (PI3Ka), PIK3CA (gene 5290) (UniProt P42336); assay: NVS_ENZ_hPI3Ka: NovaScreen (NVS) Enzymatic Assay for human Phosphoinositide 3-kinase alpha (PI3Ka) (AID 2283196)
Sequence (P42336 whole entry, looked up): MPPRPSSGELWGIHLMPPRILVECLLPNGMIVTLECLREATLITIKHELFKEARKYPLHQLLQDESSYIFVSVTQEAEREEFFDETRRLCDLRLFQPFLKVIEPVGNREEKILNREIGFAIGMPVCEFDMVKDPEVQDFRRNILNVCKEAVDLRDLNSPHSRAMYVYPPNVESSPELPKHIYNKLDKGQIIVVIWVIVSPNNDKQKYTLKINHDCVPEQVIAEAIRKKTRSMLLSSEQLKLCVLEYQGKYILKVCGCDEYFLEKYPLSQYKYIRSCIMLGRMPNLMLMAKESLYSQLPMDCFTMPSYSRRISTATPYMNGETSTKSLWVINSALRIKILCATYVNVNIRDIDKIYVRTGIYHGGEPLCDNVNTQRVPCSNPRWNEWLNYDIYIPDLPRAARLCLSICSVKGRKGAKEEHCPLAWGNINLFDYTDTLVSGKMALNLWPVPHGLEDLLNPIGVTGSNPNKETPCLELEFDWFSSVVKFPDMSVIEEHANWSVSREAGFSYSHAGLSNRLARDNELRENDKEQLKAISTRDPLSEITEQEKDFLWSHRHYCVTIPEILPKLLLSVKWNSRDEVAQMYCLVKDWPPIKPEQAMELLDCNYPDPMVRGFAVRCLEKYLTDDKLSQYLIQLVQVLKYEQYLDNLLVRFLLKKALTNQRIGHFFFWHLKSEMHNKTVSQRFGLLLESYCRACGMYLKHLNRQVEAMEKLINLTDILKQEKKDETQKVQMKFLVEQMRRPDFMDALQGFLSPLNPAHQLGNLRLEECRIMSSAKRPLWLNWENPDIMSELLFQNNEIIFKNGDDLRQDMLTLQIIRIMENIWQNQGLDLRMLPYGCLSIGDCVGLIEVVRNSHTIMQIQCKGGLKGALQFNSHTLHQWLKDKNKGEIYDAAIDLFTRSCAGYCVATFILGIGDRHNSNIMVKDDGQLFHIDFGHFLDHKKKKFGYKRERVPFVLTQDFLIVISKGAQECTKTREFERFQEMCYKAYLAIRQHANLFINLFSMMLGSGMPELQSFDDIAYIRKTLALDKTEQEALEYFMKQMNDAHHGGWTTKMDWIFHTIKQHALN
Description: NVS_ENZ_hPI3Ka is a biochemical, single-readout assay that uses extracted gene-proteins in a cell-free assay. Measurements were taken 1 hour after chemical dosing in a 384-well plate.NVS_ENZ_hPI3Ka is one of one assay component(s) measured or calculated from the NVS_ENZ_hPI3Ka assay. It is designed to make measurements of enzyme activity, a form of enzyme reporter, as detected with fluorescence intensity signals by Fluorescence and electrophoretic mobility shift technology.Data from the assay component NVS_ENZ_hPI3Ka was analyzed into 1 assay endpoint. This assay endpoint, NVS_ENZ_hPI3Ka, was analyzed in the positive analysis fitting direction relative to DMSO as the negative control and baseline of activity. Using a type of enzyme reporter, loss-of-signal activity can be used to understand changes in the enzymatic activity as they relate to the gene PIK3CA. Furthermore, this assay endpoint can be referred to as a primary readout, because this assay has produced multiple assay endpoints where this one serves a enzymatic activity function. To generalize the intended target to other relatable targets, this assay endpoint is annotated to the kinase intended target family, where the subfamily is phosphoinositol kinase.
Binding assays used specific radioligands (tritiated, iodinated) with non-radioactive competitive displacement ligands in agonist or antagonist protocols (as indicated) and various reference compounds and inhibitors to titrate specific binding to receptors and transporters. Most enzyme assays (CYPs, kinases, phosphatases, proteases, HDACs) used recombinant protein and specific substrates (fluorescence mostly, some colorimetric and radioactive) and inhibitors, followed by a biochemical separation of substrate and product. All assays for the biochemical HTS were initially run in duplicate at a single concentration (10 uM for CYP450 assays and 25 uM for all others). Assay-chemical combinations meeting a pre-defined threshold (e.g., 30% inhibition and other criteria defined below) were then run in singleton concentration-response format with maximum concentration of 20 uM for CYPs and 50 uM for all others. Each assay was run with positive and negative controls, and concurrent controls on every plate. The follow-up (secondary) screen tested active chemical-pairs in concentration series, as well as a few additional assays not tested in the primary screen, some selected negative inactives, and several cases re-run in the concentration series for confirmatory purposes.

| SMILES | AC50 | outcome |
| --- | --- | --- |
| CCCCCCCCCCCCc1cccc(S(=O)(=O)O)c1 | 7.17 µM (active) | – |
| C=CC(=O)NC(C)(C)CC(C)=O | – | inactive |
| CCOC(=O)CCN(SN(C)C(=O)Oc1cccc2c1OC(C)(C)C2)C(C)C | – | inactive |
| CC[N+](CC)(CC)CC | – | inactive |
| CC(C)[N+](=O)[O-] | – | inactive |
| O=C1c2ccccc2C(=O)C1C(=O)C(c1ccccc1)c1ccc(Cl)cc1 (stereo not given) | 16.8 µM (active) | – |
| C=CCCl | – | inactive |
| Nc1nc(N)nc(Cl)n1 | – | inactive |
| O=[N+]([O-])c1ccc(Nc2ccccc2)cc1 | – | inactive |
| Nc1c(Oc2ccccc2)cc(O)c2c1C(=O)c1ccccc1C2=O | 3.26 µM (active) | – |
| Cc1cc(C(C)(C)c2ccc(O)c(C)c2)ccc1O | 5.25 µM (active) | – |
| CCC(C)(C#N)N=NC(C)(C#N)CC (stereo not given) | – | inactive |
| O=c1oc2ccccc2c(O)c1C(CC(O)c1ccc(-c2ccc(Br)cc2)cc1)c1ccccc1 (stereo not given) | 5.19 µM (active) | – |
| O=C(O)C1(c2ccc3c(c2)OC[C@H](Cc2ccc(-c4ccccc4)cc2)[C@H]3O)CCCC1 | – | inactive |
| Oc1ccc(Cc2ccc(O)cc2)cc1 | – | inactive |
